Measured values: PubChem BioAssay (EPA / NIEHS)
“And” between values parts separate entries of the source, which are not always exact repeats. Equal entries are not always repeated. Records with an inconclusive call do not appear. The source made the active and inactive calls. The calls were made as follows: active = hit-call score of the fitted dose curve at least 0.9, where 1 is the maximum; inconclusive = response in the unintended direction; inactive = score below 0.9.

Each molecule was assayed on DIO1 (gene 1733) (assay: CCTE_GLTED_hDIO1: CCTE's human Deiodinase 1 (DIO1) Inhibition Assay, Great Lakes Toxicology and Ecology Division (GLTED) Lab (AID 2283987);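 also: isolated human DIO1 enzyme in a cell-free setup rather than cells; enzyme activity read as free iodide liberated from substrate via Sandell-Kolthoff colorimetry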).
How it was run: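 Inhibition read as reduced iodide release: after 3 h of human DIO1 with chemical, free iodide is quantified colorimetrically (Sandell-Kolthoff cerium/arsenic reaction). Triplicate plates, DMSO baseline.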

| Compound | AC50 |
| --- | --- |
| CCCCCCCCc1ccc(O)cc1 | 57.1 µM (active) |
| CCC(C)(C)c1ccc(O)c(C(C)(C)CC)c1 | 46.1 µM (active) |
| CC(C)(c1ccc(OCC2CO2)cc1)c1ccc(OCC2CO2)cc1 (stereo not given) | 1.37 µM (active) |
| C=CC(=O)OCCCCCC(C)C | 30.8 µM (active) |
| O=C(O)C(F)(F)C(F)(F)C(F)(F)C(F)(F)C(F)(F)C(F)(F)C(F)(F)C(F)(F)C(F)(F)C(F)(F)F | 157 µM (active) and 18 µM (active) |
| CC(C)(C)CC(C)(C)c1ccc(O)cc1 | 90.7 µM (active) |
| O=C1C(Cl)=C(Cl)C(=O)c2ccccc21 | 20 µM (active) |
| COP(=O)(OC)O/C(=C\Cl)c1cc(Cl)c(Cl)cc1Cl | 48.7 µM (active) |
| COP(=S)(OC)Oc1ccc(Sc2ccc(OP(=S)(OC)OC)cc2)cc1 | 1.19 µM (active) |

These molecules were tested against Nucleoli Translocation, AR (gene 367) (UniProt P10275) (assay: UPITT_HCI_U2OS_AR_TIF2_Nucleoli_Agonist: University of Pittsburgh U2OS Androgen Receptor-Transcriptional Intermediary Factor 2 (AR-TIF2) Agonism High Content Imaging Assay for Nucleoli Translocation (AID 2283998)).
Chain of Nucleoli Translocation, AR (gene 367) (P10275 whole entry, looked up): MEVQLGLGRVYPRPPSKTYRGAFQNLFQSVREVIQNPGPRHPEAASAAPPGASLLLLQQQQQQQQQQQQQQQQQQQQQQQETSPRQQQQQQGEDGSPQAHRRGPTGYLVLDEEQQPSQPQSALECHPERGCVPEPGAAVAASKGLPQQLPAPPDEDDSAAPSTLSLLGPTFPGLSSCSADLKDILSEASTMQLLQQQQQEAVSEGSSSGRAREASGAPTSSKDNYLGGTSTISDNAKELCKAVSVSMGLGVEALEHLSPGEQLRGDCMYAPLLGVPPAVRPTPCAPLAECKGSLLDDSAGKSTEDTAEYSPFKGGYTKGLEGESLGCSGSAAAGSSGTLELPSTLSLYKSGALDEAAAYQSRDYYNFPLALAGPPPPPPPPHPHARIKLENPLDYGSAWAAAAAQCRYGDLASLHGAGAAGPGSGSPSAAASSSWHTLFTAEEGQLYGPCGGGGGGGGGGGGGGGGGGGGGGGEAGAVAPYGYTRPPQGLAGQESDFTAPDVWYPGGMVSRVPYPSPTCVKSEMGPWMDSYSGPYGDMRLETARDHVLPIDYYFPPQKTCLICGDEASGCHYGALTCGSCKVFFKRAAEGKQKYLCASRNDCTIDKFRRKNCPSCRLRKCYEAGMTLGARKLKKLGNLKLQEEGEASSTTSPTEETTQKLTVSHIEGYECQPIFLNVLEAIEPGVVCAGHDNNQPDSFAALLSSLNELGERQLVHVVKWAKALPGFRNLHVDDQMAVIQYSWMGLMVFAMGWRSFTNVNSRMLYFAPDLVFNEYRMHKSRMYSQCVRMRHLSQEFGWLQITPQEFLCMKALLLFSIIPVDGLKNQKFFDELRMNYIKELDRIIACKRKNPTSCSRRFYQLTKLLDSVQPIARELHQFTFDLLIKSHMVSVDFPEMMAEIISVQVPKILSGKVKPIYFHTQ
How it was run: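 Nucleolar translocation of AR-RFP, with TIF2-GFP coexpressed in human osteosarcoma U2OS, imaged by high-content fluorescence. Compounds tested singly at 20 uM final, confirmed in triplicate, then titrated 0.195–50 uM final; gain-of-signal relative to DMSO.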

| Compound | outcome | AC50 |
| --- | --- | --- |
| Cl/C=C\C[N+]12CN3CN(CN(C3)C1)C2 | inactive |  |
| Cc1ccc2ccccc2c1C | inactive |  |
| CCSC(C)CC1CC(=O)C(C(CC)=NOC/C=C/Cl)=C(O)C1 (stereo not given) | inactive |  |
| CC(C)(c1ccc(OCC2CO2)cc1)c1ccc(OCC2CO2)cc1 (stereo not given) | inactive |  |
| c1cc[c]([Hg][c]2ccccc2)cc1 | inactive |  |
| C=CC(=O)OCCCCCC(C)C | inactive |  |
| CN(CCCC(=O)c1cccnc1)N=O | inactive |  |
| COP(=O)(OC)OC | inactive |  |
| C[C@H]1O[C@@H](O[C@H]2[C@@H](O)C[C@H](O[C@H]3[C@@H](O)C[C@H](O[C@H]4CC[C@@]5(C)[C@H](CC[C@@H]6[C@@H]5CC[C@]5(C)[C@@H](C7=CC(=O)OC7)CC[C@]65O)C4)O[C@@H]3C)O[C@@H]2C)C[C@H](O)[C@@H]1O | inactive |  |
| Clc1ccc(COC(Cn2ccnc2)c2ccc(Cl)cc2Cl)cc1 (stereo not given) |  | 50 µM (active) |
| O=c1[nH]c(=O)[nH]c(=O)[nH]1 | inactive |  |
| Cc1ccccc1C(=O)Nc1cccc(OC(C)C)c1 | inactive |  |
| COP(=S)(OC)Oc1cc(Cl)c(Cl)cc1Cl | inactive |  |
| CC12CC1(C)C(=O)N(c1cc(Cl)cc(Cl)c1)C2=O (stereo not given) | inactive |  |
| COP(=O)(OC)O/C(=C\Cl)c1cc(Cl)c(Cl)cc1Cl | inactive |  |
| COP(=S)(OC)Oc1ccc(Sc2ccc(OP(=S)(OC)OC)cc2)cc1 | inactive |  |
